Sampled rows, rich in hits. Any-hit rate of the full collection: about 3.3%.
PI5P4Ka inh – blocks human PI5P4K alpha kinase activity | P48426 | PI5P4Kalpha enzyme, ADP-Glo luminescence, 60 min; stronger effect = lower value | max response, % | 330,000 tested, 1.2% active | AID 652105; active means max response of -50% or lower; inconclusive means between -30% and -50%; inactive means -30% or higher; further: value at the top dose of about 77 µM; on the % scale 0 is the no-effect control and ±100 the full control effect
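Controls without substrate or without enzyme flank wells where PI5P4Kalpha converts substrate using 5 microM ATP (final). Incubation lasts 60 minutes at room temperature; ADP formed is read by ADP-Glo luminescence.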
PI4K2A block – PI4K2A (human) kinase inhibition. activity change, negative = inhibition, % at 76.9 µM. purified PI4K2A, ADP-Glo luminescence, 1 h; stronger effect = lower value. Q9BTU6. 420,000 tested, 0.13% active; in the data active means activity change below about -50%; inconclusive means mostly about -30% to -49%;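 further: -100% = wells without enzyme as full effect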
Target sequence (Q9BTU6 whole entry, looked up): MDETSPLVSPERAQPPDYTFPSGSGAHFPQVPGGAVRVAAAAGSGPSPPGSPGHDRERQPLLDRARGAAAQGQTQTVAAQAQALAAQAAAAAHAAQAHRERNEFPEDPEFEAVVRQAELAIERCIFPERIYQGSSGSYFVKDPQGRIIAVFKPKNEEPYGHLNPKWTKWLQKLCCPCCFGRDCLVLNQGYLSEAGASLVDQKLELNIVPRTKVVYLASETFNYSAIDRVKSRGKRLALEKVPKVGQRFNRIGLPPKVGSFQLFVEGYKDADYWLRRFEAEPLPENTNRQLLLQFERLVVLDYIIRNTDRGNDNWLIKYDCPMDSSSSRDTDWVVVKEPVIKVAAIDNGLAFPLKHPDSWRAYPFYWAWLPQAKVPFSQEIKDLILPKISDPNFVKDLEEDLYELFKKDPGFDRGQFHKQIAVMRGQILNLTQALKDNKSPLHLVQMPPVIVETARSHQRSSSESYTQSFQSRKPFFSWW
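ADP-Glo luminescence measured ADP generated by PI4K2A enzyme (4 ug/mL before mixing) with 1.2 mM PI substrate (pre-mix) and 300 microM ATP (pre-mix). Tris pH7.5 buffer with MgCl2, Triton X-100; 1 h reaction at ambient temperature.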
LDHA inh – blocks human lactate dehydrogenase A; purified LDHA, NADH/diaphorase-resazurin fluorescence; stronger effect = lower value; AID 1347041; activity change, % (values are at about 110 or 230 µM); 480,000 tested, 0.15% active; P00338; in the data active means activity change below about -30%; inconclusive means mostly about -25% to -30%;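 further: plate controls were DMSO wells for no effect and wells without enzyme for full effect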
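Resorufin fluorescence (ex540/em590), read at 0 and 20 min after diaphorase/resazurin addition, reports the NADH left after a 5 min room-temperature reaction of 2 nM human LDH5 with 0.06 mM NADH and 0.2 mM pyruvate.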
D3 ag – activates the human D3 dopamine receptor; 410,000 tested, 0.58% active; AID 652048; D3R DiscoveRx beta-arrestin cells, luminescence, 90 min; P35462; max activation, %; in the data active means max activation above about 30%; further: 0% is about no effect
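Agonist mode: compounds and dopamine controls were applied to plated cells for 90 min at 37 degrees C after an overnight attachment at 1500 cells/well. Luminescent read-out followed 30 - 60 minutes at room temperature with DiscoveRx detection reagent.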
DRD3 antagonist – blocks the human D3 dopamine receptor | 360,000 tested, 2.5% active | D3R cells, DiscoveRx beta-arrestin luminescence, antagonist mode; stronger effect = lower value | AID 652054 | max response, negative = inhibition, % | P35462; in the data active means max response below about -50%; inconclusive means no clear call, values can overlap the other calls; further: on the % scale 0 is the no-effect control and ±100 the full control effect
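Cells expressing the human receptor were seeded at 1500 cells/well, incubated overnight at 37 degrees C in 5% CO2, then exposed to library compounds with dopamine controls for 90 minutes at 37 degrees C before luminescent detection.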
Starred values were filed as active, the others as inactive; ? = inconclusive; · = not tested or not shown.

SMILES	PI5P4Ka inh	PI4K2A block	LDHA inh	D3 ag	DRD3 antagonist
O=C(C1CCCN(S(=O)(=O)c2cccc3nonc23)C1)N1CCC(Cc2ccccc2)CC1 (configuration not stated)	5.7	0.6	-0.6	-0.6	-53.2*
CCOC(=O)C1=C(C)N(CCC(=O)O)C(=O)NC1c1ccccc1Cl (configuration not stated)	-21.0	-3.3	-8.4	-19.4	7.3
N#Cc1ccc(C(=O)NC(c2cccs2)C2CC2)cc1 (configuration not stated)	·	·	1.7	·	·
CC(C)c1ccccc1NC(=O)COC(=O)CCc1nc2ccccc2s1	·	·	-5.1	·	·
CCOc1cc(/C=N/Nc2ccc(S(=O)(=O)Nc3ccccc3C(=O)O)cc2[N+](=O)[O-])cc(Cl)c1O	-69.2*	-11.6	-20.0	-5.9	-12.0
COc1ccc(/C=N\NC(=O)C2COc3ccccc3O2)cc1O (configuration not stated)	-5.9	-3.6	8.2	-9.5	-23.9
O=C(CNc1ncnc2nc[nH]c12)NCCc1ccccc1	·	·	1.5	·	·
CCOc1ccc(S(=O)(=O)N(C)CC(=O)N2CCN(CC)CC2)cc1C	·	·	0.7	·	·
COc1ccc(-c2ccc3c(c2)C2CC3CCN2C(=O)OCc2ccccc2)cc1 (configuration not stated)	2.4	-3.7	-0.1	-5.6	8.9
N#CC1=C2SCN(Cc3ccccc3)CN2C(=O)CC1c1ccc2c(c1)OCO2 (configuration not stated)	-58.0*	-8.4	11.9	1.6	-10.0
COc1cc(/C=C(\C#N)C(=O)NCC2CCCO2)ccc1OC(=O)c1ccco1 (configuration not stated)	-7.0	27.0	-2.5	-9.8	-52.7*
CC(Sc1nc(CN2CCOCC2)nc2ccccc12)C(=O)Nc1ccc(F)cc1F (configuration not stated)	·	·	-33.2*	·	·
CSCC[C@H](NC(=O)c1ccc(Cl)c(S(=O)(=O)N2CCCC2)c1)c1nc2ccccc2[nH]1	·	-0.9	-9.2	-15.2	-52.0*
CCc1cccc2c1NC(=O)[C@]21[C@@H]2C(=O)N(Cc3ccccc3)C(=O)[C@@H]2[C@@H]2CCCN21	-51.5*	2.1	-1.3	0.5	20.5
CN(C)CC/C=C1/c2cc(F)ccc2CSc2ccc(F)cc21	1.3	0.2	-0.9	-25.8	?
CCc1nnc(NS(=O)(=O)c2ccc(NC(=S)NC(=O)/C=C/c3ccccc3)cc2)s1	?	8.6	-8.9	-7.9	-67.9*
Cn1nnc(NC(=S)NC(=O)c2ccco2)n1	-10.5	-4.7	-1.0	-17.0	-72.5*
CCN(CC(=O)Nc1ccc(NC(C)=O)cc1)CC(=O)Nc1cccc(Cl)c1	-1.0	2.6	-8.4	-12.0	-17.3
COc1ccc(OC)c(NC(=O)c2ccc(CN3CCc4ccccc4C3)cc2)c1	-11.8	-10.6	-0.4	-13.5	-109.0*
O=C(Nc1ccc2oc(-c3ccncc3)nc2c1)c1c(F)c(F)c(F)c(F)c1F	2.2	-15.4	-0.9	-16.0	-66.0*
COC(=O)c1ccc(COC(=O)CCc2ccc3c(c2)OCO3)cc1	·	·	-3.3	·	·
CCOc1ccc(-c2nc3c(C#N)c[nH]n3c2NC2CCCCC2)cc1	·	-1.2	-5.5	-15.8	·
CCOC(=O)/C(N=Nc1ccc(C(=O)O)cc1[N+](=O)[O-])=C(\C)O	-17.7	3.8	-1.6	-4.0	4.1
CCN(CC)S(=O)(=O)c1cccc(C(=O)Nc2cccc3ncccc23)c1	·	·	-0.9	·	·
O=c1oc2cc(Oc3ccc(C(F)(F)F)cc3[N+](=O)[O-])ccc2c2c1CCC2	-10.3	-1.8	1.5	-6.9	-2.5
SMILES	PI5P4Ka inh	PI4K2A block	LDHA inh	D3 ag	DRD3 antagonist
CN1CCN(CC(=O)NN(Cc2ccccc2)c2ccccc2)CC1	2.7	-5.4	-44.0*	-16.2	-25.6
O=c1[nH]c2cc3ccccc3cc2nc1-c1nnnn1C1CCCC1	-15.2	-3.7	5.3	-15.2	-68.1*
COc1ccc(C(CNC(=O)C(C)(C)Oc2ccc(Cl)cc2)N2CCOCC2)cc1 (configuration not stated)	-0.7	-1.1	-2.9	-27.8	-74.9*
O=c1c2cc(N3CCOCC3)ccc2[nH]c(=S)n1CCCN1CCCCC1	1.5	-3.2	-1.2	-3.0	0.0
Cc1ccc([N+](=O)[O-])cc1NS(=O)(=O)c1cccs1	·	·	1.4	·	·
COc1cc(C(=O)NCC(=O)OCC(=O)c2ccc3c(c2)CCC3)cc(OC)c1OC	·	·	2.0	·	·
COc1ccccc1N1CCN(CC(=O)NCc2ccc(Cl)cc2)CC1	8.8	4.9	-9.3	-6.9	-69.7*
COc1ccccc1N1CCN(Cc2nc(N)nc(Nc3ccccc3)n2)CC1	·	-2.7	-7.4	-9.5	-71.1*
Cc1ccc(C2=CC(c3c(F)cccc3Cl)n3nnnc3N2)cc1 (configuration not stated)	·	·	-5.3	·	·
N#CC1=C(N)NC(SCc2ccccc2)=C(C#N)C12CCCC2	-63.0*	-4.6	1.0	-4.6	-4.9
